{"source": "PubChem BioAssay"}
{"biological_target": "Fibroblast growth factor 2 (Homo sapiens) (UniProt P09038)", "sequence (P09038 whole entry, looked up)": "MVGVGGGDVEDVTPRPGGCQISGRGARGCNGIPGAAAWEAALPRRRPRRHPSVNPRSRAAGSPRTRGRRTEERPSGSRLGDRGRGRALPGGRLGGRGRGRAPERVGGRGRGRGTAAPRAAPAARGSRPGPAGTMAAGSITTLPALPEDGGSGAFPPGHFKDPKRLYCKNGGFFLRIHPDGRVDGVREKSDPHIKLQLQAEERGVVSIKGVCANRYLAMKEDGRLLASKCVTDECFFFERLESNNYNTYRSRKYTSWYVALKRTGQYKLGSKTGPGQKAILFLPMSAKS", "assay": "FGF2 binders on small-molecule microarrays, primary screen, biochemical, small-molecule microarray, 635/667 nm fluorescence (AID 1133)", "details": "small-molecule microarray binding, FGF2, fluorescence 635/667; higher = more signal"}
{"molecule": "CC(C)[Si](C#C[Si](C(C)C)(C(C)C)C(C)C)(O[C@H](C)c1cn(Cc2cccc(Cl)c2)nn1)C(C)C", "composite z-score": 0.67}
{"molecule": "CC(C)(C)OC(=O)CC[C@]1(C(=O)N2CCCCC2)N=C(c2ccc(OCCCO)cc2)O[C@H]1c1ccccc1CN=[N+]=[N-]", "composite z-score": 1.42}
{"molecule": "CCOC(=O)C[C@H]1[C@H](OC(=O)Cc2ccc3c(c2)OCO3)[C@@H](NC(=O)c2ccccc2)c2cc(OCCCO)ccc2N1C(=O)c1ccc2ccccc2n1", "composite z-score": 0.77}
{"molecule": "CC(C)CCC[C@@H](C)[C@H]1CC[C@@]2(C)C3=C(CC[C@]12C)[C@@]1(C)CC[C@H](OC(=O)c2ccc(N)cc2)C(C)(C)C1CC3", "note": "(stereo not given in full)", "composite z-score": 0.612}
{"molecule": "C=CCC(OC(C)=O)[C@@H]1[C@@H](N(Cc2cccc3ccccc23)C(=O)c2ccc(C)cc2)c2cc(OCCCO)ccc2N1C(=O)c1ccc2ccccc2c1", "note": "(stereo not given in full)", "composite z-score": 0.123}
{"molecule": "COC(=O)C(CC#Cc1ccc2c(c1)[C@]1(C(=O)N2)[C@H](c2ccccc2OCCO)N2[C@H](c3ccccc3)[C@H](c3ccccc3)OC(=O)[C@H]2[C@@H]1C(=O)Nc1nc2ccccc2s1)C(=O)OC", "composite z-score": 0.622}
{"molecule": "C=CCOC(=O)[C@@H]1[C@H]2C(=O)O[C@H](c3ccccc3)[C@H](c3ccccc3)N2[C@H](c2ccc(OCCOC(=O)[C@@H]3C[C@@H]4C(=O)N5CCC[C@H]5C(=O)N4[C@@H]3c3cccc(OCCO)c3)cc2)[C@@]12C(=O)Nc1ccc(I)cc12", "composite z-score": 1.92}
{"molecule": "COc1ccc(C(=O)Nc2ccc(CN3C(=O)[C@]4(O[C@H](CCn5cc([C@H](O)c6ccccc6)nn5)[C@@H]([Si](C)(C)c5ccc(OC)cc5)[C@@H]4C)c4ccccc43)cc2)cc1", "composite z-score": -0.224}
{"molecule": "CN(C)C(=O)[C@@]1(CCC(=O)OC(C)(C)C)N=C(c2ccc(OCCCO)cc2)O[C@H]1c1ccccc1N=[N+]=[N-]", "composite z-score": 1.58}
{"molecule": "COCCOC(=O)N1C(=O)[C@@]2(c3cc(C#CCCO)ccc31)[C@H](C(=O)NC[C@H](O)c1ccccc1)[C@H]1C(=O)O[C@H](c3ccccc3)[C@H](c3ccccc3)N1[C@@H]2c1ccccc1OCCO", "composite z-score": 1.42}
{"molecule": "COc1ccc([Si](C)(C)[C@H]2[C@H](CCO)O[C@@]3(C(=O)N(Cc4cccc(N5CCOC5=O)c4)c4ccccc43)[C@@H]2C)cc1", "composite z-score": 0.203}
{"molecule": "CN(C)CCCC[C@@H]1NC(=O)[C@H]2C[C@@H](C(=O)NCCCCCCNC(=O)CS)[C@@H](c3ccc(O)cc3)N2C1=O", "composite z-score": 0.804}
{"molecule": "CC(C)=CCCC(C)=CC(O)C1C=CC2C(=O)N(c3ccccc3)C(=O)C2N1Nc1ccc([N+](=O)[O-])cc1", "note": "(stereo not given)", "composite z-score": -0.151}
{"molecule": "COC(=O)[C@@]1(Cc2ccc(OC)cc2)[C@H]2c3cc(C(=O)N(C)C)n(Cc4cc(F)c(F)c(F)c4)c3C[C@H]2CN1C(=O)c1ccccc1", "composite z-score": -0.965}
{"molecule": "COCCOC(=O)N1C(=O)[C@@]2(c3cc(C#CCC(C(=O)OC)C(=O)OC)ccc31)[C@H](C(=O)N1CCCCCCC1)[C@H]1C(=O)O[C@H](c3ccccc3)[C@H](c3ccccc3)N1[C@@H]2c1ccc(O)cc1", "composite z-score": 1.5}
{"molecule": "[N-]=[N+]=Nc1ccccc1[C@H]1OC(c2ccc(OCCCO)cc2)=N[C@@]1(Cc1ccccc1)C(=O)NCc1ccccc1", "composite z-score": 0.291}
{"molecule": "COC(=O)C(CC#Cc1ccc2c(c1)[C@]1(C(=O)N2)[C@H](c2ccc(O)cc2)N2[C@H](c3ccccc3)[C@H](c3ccccc3)OC(=O)[C@H]2[C@@H]1C(N)=O)C(=O)OC", "composite z-score": -1.44}
{"molecule": "C=CCNC(=O)[C@H]1[C@@H]2C(=O)O[C@@H](c3ccccc3)[C@@H](c3ccccc3)N2[C@@H](c2ccc(OCCO)cc2)[C@]12C(=O)N(C(=O)OCCOC)c1ccc(C#CC3=CCCCC3)cc12", "composite z-score": 1.25}
{"molecule": "COC(=O)[C@@]1(Cc2ccccc2)[C@H]2c3cc(C(=O)N(C)C)n(Cc4ccccn4)c3C[C@H]2CN1C(=O)c1ccccc1", "composite z-score": -0.389}
{"molecule": "O=C(Nc1cc(Br)ccc1C(=O)NCc1cccc(O)c1)c1ccccc1", "composite z-score": 0.324}
{"molecule": "NCCCCCCNC(=O)[C@H]1C[C@H]2C(=O)N3CCC[C@H]3C(=O)N2[C@H]1c1ccc(O)cc1", "composite z-score": 1.66}
{"molecule": "C#CCNS(=O)(=O)N(C)C", "composite z-score": 0.203}
{"molecule": "CCCC=C(CCC)[C@@H](NS(=O)(=O)CC)c1ccccc1", "composite z-score": 0.152}
{"molecule": "CN(C)CCCCCCNC(=O)[C@@H]1C[C@@H]2C(=O)NCC(=O)N2[C@@H]1c1ccc(O)cc1", "composite z-score": 1.65}
{"molecule": "NC(=O)NCC#Cc1ccc2c(c1)[C@]1(C(=O)N2)[C@H](c2ccc(O)cc2)N2[C@H](c3ccccc3)[C@H](c3ccccc3)OC(=O)[C@H]2[C@@H]1C(N)=O", "composite z-score": -0.219}
{"molecule": "COCCCNC(=O)[C@@]1(C)c2ccccc2C(=O)N(c2ccc(C)cn2)[C@H]1c1ccc(CO)cc1", "composite z-score": 0.204}
{"molecule": "COCCCNC(=O)[C@]1(Cc2ccccc2)N=C(c2ccc(OCCCO)cc2)O[C@@H]1c1ccccc1N=[N+]=[N-]", "composite z-score": 0.401}
{"molecule": "CCCC=C(CCC)[C@@H](NC(=O)Cc1ccccc1)c1ccc(C(=O)OC)cc1", "composite z-score": 0.0515}
{"molecule": "COc1ccc([Si](C)(C)[C@@H]2[C@@H](CCO)O[C@]3(C(=O)N(Cc4ccccc4)c4ccc(N5CCCCC5=O)cc43)[C@H]2C)cc1", "composite z-score": 0.634}
{"molecule": "COc1ccc(CCNC(=O)[C@@H]2c3ccccc3C(=O)N(Cc3ccccc3)[C@H]2c2ccc(CO)cc2)cc1", "composite z-score": 0.363}
{"molecule": "O=C(CS)NCCCCCNC(=O)[C@@H]1C[C@@H]2C(=O)N3CCC[C@H]3C(=O)N2[C@@H]1c1ccc(O)cc1", "composite z-score": 1.34}
{"molecule": "COC(=O)[C@]1(Cc2ccccc2CN=[N+]=[N-])N=C(c2ccc(OCCCO)cc2)O[C@@H]1c1ccccc1", "composite z-score": -0.782}
{"molecule": "COc1ccc([Si](C)(C)[C@@H]2[C@@H](CC(=O)N(CCO)Cc3ccccc3)O[C@]3(C(=O)N(Cc4ccc(N5CCOC5=O)cc4)c4ccccc43)[C@H]2C)cc1", "composite z-score": 1.05}
{"molecule": "[N-]=[N+]=NCc1ccccc1C[C@]1(C(=O)NCCN2CCOCC2)N=C(c2ccc(OCCCO)cc2)O[C@H]1c1ccccc1", "composite z-score": 0.473}
{"molecule": "COC(=O)[C@H]1N=C(c2ccc(OCCCO)cc2)O[C@H]1c1ccccc1CN=[N+]=[N-]", "composite z-score": -0.372}
